# According to the supplement of paper PMC8728848:
# Many of the other results were omitted from the sample, so the strongest signals are more common in it than they were.
# B1: GS13846A-bth-444-19-444 (Bacteroides thetaiotaomicron) (protein)
# chain: SCENEFDVSDKADSLISVTVNTLNNQAAYNVGETAQAELWIQRGGLKDASGKVQFVVDPLLLDSLNQEDKTNYELLPENCYEMTNTEFTVDKNELCGYITYHPEKILALSAYNETKYVLPLRLISNDLAINPARNTSFLAFTILEPIVHISNAGVYNINPDLTSTMDIQIGVPFTNKWDILCNLTEDLSLIDEYNQINKVNFTLLPENAYTAPESVTLQEGVSQITASYQLKNNLVPGNYILPIKIGSITASQGGVPNNSLVIDEESNVLFCIVKEGNKINKSGWEVIECSSEHAGNEATYMIDDNESTYWHCKFKNEAGSSVPPFHFIIDMKKEITIAQIDLLNRGDGAANNIKWVEFYASNNNSEWDKIGAGDFNDEGTRATFRYYVKSTKARYLKLIIPEGYGNNCPPAAIRELTVYGLEGNN
# Legend:
# Assay in all cases: glycan array binding signal (z-score within array); higher = stronger binding
# Settings in all cases: glycan notation: IUPAC condensed, linker removed
# Fuc(a1-2)Gal(b1-3)GalNAc = biological target: Fuc(a1-2)Gal(b1-3)GalNAc
# How it was run: (§1)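 From the Consortium for Functional Glycomics database, 3228 arrays were curated, keeping only those whose protein sequence was available. Binding is given as a within-array Z-score averaged across arrays sharing a protein sequence and across linkers. Negative Z-scores can be read as non-binding.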
# [1] = biological target: Fuc(a1-2)Gal(b1-3)GlcNAc(b1-3)[Fuc(a1-2)Gal(b1-3)GlcNAc(b1-6)]GalNAc
# How it was run: as §1
# [2] = biological target: Fuc(a1-2)Gal(b1-3)[Fuc(a1-4)]GlcNAc(b1-2)Man(a1-3)[Fuc(a1-2)Gal(b1-3)[Fuc(a1-4)]GlcNAc(b1-2)Man(a1-3)]Man(b1-4)GlcNAc(b1-4)GlcNAc
# How it was run: as §1
# Fuc(a1-2)Gal(b1-4)Glc = biological target: Fuc(a1-2)Gal(b1-4)Glc
# How it was run: as §1
# [3] = biological target: Fuc(a1-2)Gal(b1-4)GlcNAc(b1-2)Man(a1-3)[Fuc(a1-2)Gal(b1-4)GlcNAc(b1-2)Man(a1-6)]Man(b1-4)GlcNAc(b1-4)GlcNAc
# How it was run: as §1
# [4] = biological target: Fuc(a1-2)Gal(b1-4)GlcNAc(b1-2)[Fuc(a1-2)Gal(b1-4)GlcNAc(b1-4)]Man(a1-3)[Fuc(a1-2)Gal(b1-4)GlcNAc(b1-2)Man(a1-6)]Man(b1-4)GlcNAc(b1-4)GlcNAc
# How it was run: as §1
# [5] = biological target: Fuc(a1-2)Gal(b1-4)GlcNAc(b1-3)[Fuc(a1-3)[Gal(b1-4)]GlcNAc(b1-6)]Gal(b1-4)Glc
# How it was run: as §1
# [6] = biological target: Fuc(a1-2)Gal(b1-4)[Fuc(a1-3)]GlcNAc(b1-2)[Fuc(a1-2)Gal(b1-4)[Fuc(a1-3)]GlcNAc(b1-4)]Man(a1-3)[Fuc(a1-2)Gal(b1-4)[Fuc(a1-3)]GlcNAc(b1-2)Man(a1-6)]Man(b1-4)GlcNAc(b1-4)GlcNAc
# How it was run: as §1
# Fuc(a1-2)Gal6S(b1-4)Glc = biological target: Fuc(a1-2)Gal6S(b1-4)Glc
# How it was run: as §1
# [7] = biological target: Fuc(a1-2)[Gal(a1-3)]Gal(b1-3)GlcNAc(b1-2)Man(a1-3)[Fuc(a1-2)[Gal(a1-3)]Gal(b1-3)GlcNAc(b1-2)Man(a1-6)]Man(b1-4)GlcNAc(b1-4)GlcNAc
# How it was run: as §1
# [8] = biological target: Gal(a1-3)[Gal(a1-4)]Gal(b1-4)GlcNAc
# How it was run: as §1
# [9] = biological target: Gal(a1-4)Gal(b1-4)GlcNAc(b1-3)Gal(b1-4)Glc
# How it was run: as §1
# [10] = biological target: Gal(b1-3)GlcNAc(b1-2)Man(a1-3)[Gal(b1-3)GlcNAc(b1-2)Man(a1-6)]Man(b1-4)GlcNAc(b1-4)GlcNAc
# How it was run: as §1
# [11] = biological target: Gal(b1-3)GlcNAc(b1-2)Man(a1-3)[Gal(b1-3)GlcNAc(b1-2)Man(a1-6)]Man(b1-4)GlcNAc(b1-4)[Fuc(a1-6)]GlcNAc
# How it was run: as §1
# [12] = biological target: Gal(b1-3)GlcNAc(b1-2)[Gal(b1-3)GlcNAc(b1-6)]Man(a1-6)[Gal(b1-3)GlcNAc(b1-2)Man(a1-3)]Man(b1-4)GlcNAc(b1-4)GlcNAc
# How it was run: as §1
# [13] = biological target: Gal(b1-3)GlcNAc(b1-3)Gal(b1-4)[Fuc(a1-3)]GlcNAc
# How it was run: as §1
# [14] = biological target: Gal(b1-4)GlcNAc(b1-2)Man(a1-3)[GlcNAc(b1-4)][Gal(b1-4)GlcNAc(b1-2)Man(a1-6)]Man(b1-4)GlcNAc(b1-4)GlcNAc
# How it was run: as §1
# [15] = biological target: Gal(b1-4)GlcNAc(b1-2)Man(a1-6)Man(b1-4)GlcNAc(b1-4)GlcNAc
# How it was run: as §1
# [16] = biological target: Gal(b1-4)GlcNAc(b1-3)Gal(b1-4)GlcNAc(b1-3)Gal(b1-4)GlcNAc(b1-3)Gal(b1-4)GlcNAc(b1-2)Man(a1-3)[Gal(b1-4)GlcNAc(b1-3)Gal(b1-4)GlcNAc(b1-3)Gal(b1-4)GlcNAc(b1-3)Gal(b1-4)GlcNAc(b1-2)Man(a1-6)]Man(b1-4)GlcNAc(b1-4)[Fuc(a1-6)]GlcNAc
# How it was run: as §1
# [17] = biological target: Gal(b1-4)GlcNAc(b1-3)Gal(b1-4)GlcNAc(b1-6)[Gal(b1-3)]GalNAc
# How it was run: as §1
# Gal(b1-6)Gal = biological target: Gal(b1-6)Gal
# How it was run: as §1
# Gal3S6S(b1-4)GlcNAc = biological target: Gal3S6S(b1-4)GlcNAc
# How it was run: as §1
# Gal3S6S(b1-4)GlcNAc6S = biological target: Gal3S6S(b1-4)GlcNAc6S
# How it was run: as §1
# Gal6S(b1-3)GlcNAc = biological target: Gal6S(b1-3)GlcNAc
# How it was run: as §1
# Gal6S(b1-3)GlcNAc6S = biological target: Gal6S(b1-3)GlcNAc6S
# How it was run: as §1
# Gal6S(b1-4)Glc = biological target: Gal6S(b1-4)Glc
# How it was run: as §1
# Gal6S(b1-4)Glc6S = biological target: Gal6S(b1-4)Glc6S
# How it was run: as §1
# Gal6S(b1-4)GlcNAc = biological target: Gal6S(b1-4)GlcNAc
# How it was run: as §1
# Gal6S(b1-4)GlcNAc6S = biological target: Gal6S(b1-4)GlcNAc6S
# How it was run: as §1
# [18] = biological target: GalNAc(a1-3)GalNAc(b1-3)Gal(a1-4)Gal(b1-4)GlcNAc
# How it was run: as §1
# GalNAc(b1-4)Gal(b1-4)Glc = biological target: GalNAc(b1-4)Gal(b1-4)Glc
# How it was run: as §1
# GalNAc6S(b1-4)GlcNAc = biological target: GalNAc6S(b1-4)GlcNAc
# How it was run: as §1
# Glc(b1-4)Glc = biological target: Glc(b1-4)Glc
# How it was run: as §1
# [19] = biological target: GlcA3S(b1-3)Gal(b1-4)GlcNAc(b1-2)Man
# How it was run: as §1
# [20] = biological target: GlcA3S(b1-3)Gal(b1-4)GlcNAc(b1-3)Gal(b1-4)Glc
# How it was run: as §1
# [21] = biological target: GlcNAc(a1-3)Gal(b1-4)GlcNAc
# How it was run: as §1
# [22] = biological target: GlcNAc(a1-6)Gal(b1-4)GlcNAc
# How it was run: as §1
# [23] = biological target: GlcNAc(b1-3)Gal(b1-4)GlcNAc(b1-3)Gal(b1-4)GlcNAc(b1-2)Man(a1-3)[GlcNAc(b1-3)Gal(b1-4)GlcNAc(b1-3)Gal(b1-4)GlcNAc(b1-2)Man(a1-6)]Man(b1-4)GlcNAc(b1-4)[Fuc(a1-6)]GlcNAc
# How it was run: as §1
# [24] = biological target: GlcNAc(b1-4)Gal(b1-4)GlcNAc
# How it was run: as §1
# [25] = biological target: Neu5Ac(a2-3)Gal(b1-4)GlcNAc(b1-2)Man(a1-3)[Neu5Ac(a2-3)Gal(b1-4)GlcNAc(b1-2)Man(a1-6)]Man(b1-4)GlcNAc(b1-4)[Fuc(a1-6)]GlcNAc
# How it was run: as §1
# [26] = biological target: Neu5Ac(a2-3)Gal(b1-4)GlcNAc(b1-3)Gal(b1-4)GlcNAc(b1-3)Gal(b1-4)GlcNAc
# How it was run: as §1
# [27] = biological target: Neu5Ac(a2-3)Gal(b1-4)GlcNAc(b1-3)Gal(b1-4)GlcNAc(b1-3)Gal(b1-4)GlcNAc(b1-2)Man(a1-3)[Neu5Ac(a2-3)Gal(b1-4)GlcNAc(b1-3)Gal(b1-4)GlcNAc(b1-3)Gal(b1-4)GlcNAc(b1-2)Man(a1-6)]GalNAc
# How it was run: as §1
# [28] = biological target: Neu5Ac(a2-3)Gal(b1-4)GlcNAc(b1-3)Gal(b1-4)GlcNAc(b1-3)[Neu5Ac(a2-3)Gal(b1-4)GlcNAc(b1-3)Gal(b1-4)GlcNAc(b1-6)]GalNAc
# How it was run: as §1
# [29] = biological target: Neu5Ac(a2-3)Gal(b1-4)[Fuc(a1-3)]GlcNAc(b1-3)Gal(b1-4)GlcNAc
# How it was run: as §1
# [30] = biological target: Neu5Ac(a2-3)Gal6S(b1-4)GlcNAc
# How it was run: as §1
# [31] = biological target: Neu5Ac(a2-6)Gal(b1-4)GlcNAc(b1-2)Man(a1-3)Man(b1-4)GlcNAc(b1-4)GlcNAc
# How it was run: as §1
# [32] = biological target: Neu5Ac(a2-6)Gal(b1-4)GlcNAc(b1-2)Man(a1-6)[Gal(b1-4)GlcNAc(b1-2)Man(a1-3)]Man(b1-4)GlcNAc(b1-4)GlcNAc
# How it was run: as §1
# [33] = biological target: Neu5Ac(a2-6)Gal(b1-4)GlcNAc(b1-6)[Gal(b1-3)]GalNAc
# How it was run: as §1
# [34] = biological target: Neu5Ac(a2-6)GlcNAc(b1-4)GlcNAc
# How it was run: as §1
# [35] = biological target: Neu5Gc(a2-8)Neu5Gc(a2-6)Gal(b1-4)GlcNAc
# How it was run: as §1
binder,measurement,setting,value
B1,glycan array binding signal (z-score),Fuc(a1-2)Gal(b1-3)GalNAc,-0.247
same,glycan array binding signal (z-score),[1],-0.101
same,glycan array binding signal (z-score),[2],-0.423
same,glycan array binding signal (z-score),Fuc(a1-2)Gal(b1-4)Glc,-0.176
same,glycan array binding signal (z-score),[3],0.384
same,glycan array binding signal (z-score),[4],-0.079
same,glycan array binding signal (z-score),[5],0.069
same,glycan array binding signal (z-score),[6],-0.407
same,glycan array binding signal (z-score),Fuc(a1-2)Gal6S(b1-4)Glc,-0.234
same,glycan array binding signal (z-score),[7],-0.305
same,glycan array binding signal (z-score),[8],2.7
same,glycan array binding signal (z-score),[9],-0.018
same,glycan array binding signal (z-score),[10],0.242
same,glycan array binding signal (z-score),[11],3.4
same,glycan array binding signal (z-score),[12],-0.163
same,glycan array binding signal (z-score),[13],0.028
same,glycan array binding signal (z-score),[14],-0.238
same,glycan array binding signal (z-score),[15],-0.133
same,glycan array binding signal (z-score),[16],0.486
same,glycan array binding signal (z-score),[17],-0.308
same,glycan array binding signal (z-score),Gal(b1-6)Gal,-0.188
same,glycan array binding signal (z-score),Gal3S6S(b1-4)GlcNAc,6.47
same,glycan array binding signal (z-score),Gal3S6S(b1-4)GlcNAc6S,6.71
same,glycan array binding signal (z-score),Gal6S(b1-3)GlcNAc,7.3
same,glycan array binding signal (z-score),Gal6S(b1-3)GlcNAc6S,6.28
same,glycan array binding signal (z-score),Gal6S(b1-4)Glc,3.68
same,glycan array binding signal (z-score),Gal6S(b1-4)Glc6S,12.7
same,glycan array binding signal (z-score),Gal6S(b1-4)GlcNAc,4.8
same,glycan array binding signal (z-score),Gal6S(b1-4)GlcNAc6S,8.87
same,glycan array binding signal (z-score),[18],-0.175
same,glycan array binding signal (z-score),GalNAc(b1-4)Gal(b1-4)Glc,0
same,glycan array binding signal (z-score),GalNAc6S(b1-4)GlcNAc,5.49
same,glycan array binding signal (z-score),Glc(b1-4)Glc,-0.32
same,glycan array binding signal (z-score),[19],-0.266
same,glycan array binding signal (z-score),[20],-0.082
same,glycan array binding signal (z-score),[21],-0.214
same,glycan array binding signal (z-score),[22],-0.052
same,glycan array binding signal (z-score),[23],0.103
same,glycan array binding signal (z-score),[24],-0.193
same,glycan array binding signal (z-score),[25],-0.407
same,glycan array binding signal (z-score),[26],0.067
same,glycan array binding signal (z-score),[27],-0.089
same,glycan array binding signal (z-score),[28],-0.336
same,glycan array binding signal (z-score),[29],-0.205
same,glycan array binding signal (z-score),[30],-0.129
same,glycan array binding signal (z-score),[31],-0.287
same,glycan array binding signal (z-score),[32],-0.298
same,glycan array binding signal (z-score),[33],1.86
same,glycan array binding signal (z-score),[34],0.027
same,glycan array binding signal (z-score),[35],-0.262
